Data from PubChem BioAssay AID588342 (National Center for Advancing Translational Sciences (NCATS), 2011).
The campaign covered roughly 360,000 compounds. About 25,000 (6.9%) were called active. Where a call stands in place of a potency, no number is given. Another 9% or so got no clear call; they are omitted. This is one part of a sample in which actives are shown more often than they occur. Calls come from the whole dose curve; as a rule, active = well fitted inhibition curve with a large enough effect; inconclusive = small, poorly fitted or top-dose-only effect; inactive = flat fitted curve, though single readings scatter.

Target: Luciferin 4-monooxygenase (Photinus pyralis) (UniProt P08659)
Assay: qHTS profiling assay for firefly luciferase inhibitor/activator using purifed enzyme and Km concentrations of substrates (counterscreen for miR-21 project); note: nearly all actives have a fitted effect of over 55% in size
Conditions: purified FLuc, luminescence inhibition; series mostly up to 57.5 µM
Method in brief: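 Purified P. pyralis luciferase (10nM final) with 10uM D-luciferin and 10uM ATP (Km levels) in 50mM Tris acetate pH 7.5, 10mM Mg acetate, 0.01% Tween-20, 0.05% BSA; qHTS 6-point titration, ~60 µM downward; luminescence read.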
Potency is the fitted concentration of half-maximal effect.

Luciferin 4-monooxygenase (Photinus pyralis), sequence (P08659 whole entry, looked up): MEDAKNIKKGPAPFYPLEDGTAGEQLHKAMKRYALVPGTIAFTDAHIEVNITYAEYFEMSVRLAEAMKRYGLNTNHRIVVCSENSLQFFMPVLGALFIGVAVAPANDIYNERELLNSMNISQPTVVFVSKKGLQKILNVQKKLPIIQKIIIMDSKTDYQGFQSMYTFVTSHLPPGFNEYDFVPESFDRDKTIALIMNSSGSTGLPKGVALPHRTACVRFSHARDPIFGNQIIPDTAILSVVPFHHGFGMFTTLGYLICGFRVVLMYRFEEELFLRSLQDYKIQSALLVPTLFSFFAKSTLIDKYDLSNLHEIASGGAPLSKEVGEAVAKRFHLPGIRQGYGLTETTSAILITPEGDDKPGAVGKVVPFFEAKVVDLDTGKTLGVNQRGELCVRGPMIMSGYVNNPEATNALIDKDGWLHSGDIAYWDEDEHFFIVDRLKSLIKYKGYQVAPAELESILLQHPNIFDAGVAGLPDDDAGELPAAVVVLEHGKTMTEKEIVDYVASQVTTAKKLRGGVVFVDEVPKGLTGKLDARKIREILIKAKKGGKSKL

Row | SMILES | Potency
1 | Cc1cccc(Nc2nc(-c3ccccc3)cs2)n1 | 3.79 µM (active)
2 | COc1ccc(OC)c(-c2noc(N3CCN(c4cc(Cl)ccc4C)CC3)n2)c1 | inactive
3 | O=C(c1ccc(F)cc1)N1CCC(n2nnc3ccccc32)CC1 | 2.69 µM (active)
4 | O=C(NC(=S)Nc1ccc(S(=O)(=O)N2CCOCC2)cc1)c1ccccc1[N+](=O)[O-] | inactive
5 | Cc1ccc(Sc2cc(C(=O)c3ccccc3C(=O)O)ccc2[N+](=O)[O-])cc1 | inactive
6 | CCOC(=O)C1CCN(C(=O)CSc2c3c(nc4ccc(Cl)cc24)CCCC3)CC1 | inactive
7 | Cc1c(C(=O)N(C)C)sc2c1c(=O)n(-c1ccc(F)cc1)c(=O)n2CC(=O)N(C)c1ccccc1 | inactive
8 | Cc1ccc2c(c1)C(O)(CC(=O)c1cccnc1)C(=O)N2 (centres undefined) | inactive
9 | N#Cc1c(N2CCCCC2)nc(N)c2c(N)nc(SCC(=O)O)cc12 | 8.49 µM (active)
10 | COc1cc(OC)c(C(=O)Nc2ccccc2-c2ccccc2)cc1OC | inactive
11 | Cc1cc(C)n(CCNS(=O)(=O)c2ccc(Cl)cc2)n1 | inactive
12 | CC(C)(C)Nc1c(-c2cccs2)nc2ccccn12 | inactive
13 | O=C(CC(NCc1cccnc1)C(=O)O)Nc1ccc(O)cc1 (centres undefined) | inactive
14 | Cc1ccc(NC(=O)Cn2cnc3nc4c(cc3c2=O)CCCC4)cc1Cl | inactive
15 | COc1ccc([C@H]2CC(=O)C=C(/C=C/c3ccc(Cl)cc3)C2)cc1 | inactive
16 | Cc1cccc(-c2nc(SCc3ccc(Br)cc3)n3[nH]c(=O)cc3n2)c1 | inactive
17 | Cc1cc2nc3c(=O)n(Cc4ccccc4)c(=O)[nH]c3nc2cc1N | inactive
18 | Cc1cnc(CN(C)C(=O)C2CCC(=O)N(CCc3cccc(F)c3)C2)[nH]1 (centres undefined) | inactive
19 | O=C(Nc1sc2c(c1C(=O)O)CCC2)c1ccccc1F | 26.9 µM (active)
20 | CC1=C(c2ccc(C)cc2)S(=O)(=O)NC1=NCCCN1CCN(c2cc(C)ccc2C)CC1 | inactive
21 | Nc1c(N(CCCO)C(=O)C2CCCC2)c(=O)[nH]c(=O)n1Cc1ccccc1 | inactive
22 | Cc1nc(C)c(-c2csc(NCCc3ccccc3)n2)s1 | 16.9 µM (active)

Row | SMILES | Potency
23 | CCCOc1ccc(C2c3c(-c4ccccc4O)n[nH]c3C(=O)N2Cc2cccnc2)cc1 (centres undefined) | inactive
24 | CN(c1cccc(NC(=O)Nc2ccc(Cl)cc2)c1)S(C)(=O)=O | 2.39 µM (active)
25 | CC(=O)c1ccc(N2CCN(C(=O)c3ccc(Cl)c(S(=O)(=O)NC4CC4)c3)CC2)c(F)c1 | inactive
26 | CNS(=O)(=O)c1ccc(C(=O)NCC(=O)NCCc2ccc3c(c2)OCCO3)cc1 | inactive
27 | Cc1cc(NC(=O)c2ccc(F)cc2)ccc1NC(=O)c1ccco1 | 16.9 µM (active)
28 | COc1cccc(OC)c1OCCN1CCN(C(=O)c2ccco2)CC1 | inactive
29 | Nc1ccc(S(=O)(=O)Nc2nccc(/C=C/c3ccc(Br)s3)n2)cc1 | inactive
30 | COc1ccc(OC)c(-c2csc(-c3c(N)c(C(=O)c4ccccc4)n4ccccc34)n2)c1 | inactive
31 | CC(=O)Nc1ccccc1NC(=O)c1cc(C)cc(C)c1 | inactive
32 | Cc1ccc(CNC(=O)CCC(=O)N2Cc3ccccc3Oc3ncccc32)cc1 | inactive
33 | COc1ccc(S(=O)(=O)NCCCCOc2ccc(Cl)cc2)cc1 | inactive
34 | C=CCNC(=S)NNC(=O)COc1c(Cl)cc(Cl)cc1Cl | inactive
35 | Cn1c(SCC(=O)N2CCCC2)nnc1-c1cccs1 | inactive
36 | C=CCN1C(=O)C(Cc2cccc(Cl)c2)S/C1=N/N=C/c1ccco1 (centres undefined) | inactive
37 | C[C@@H](NC(=O)[C@@H]1Cc2ccccc2CN1)C(=O)NC1CCCC1 | inactive
38 | COc1ccc(CCNC(=O)Cn2c(=O)n(-c3ccccc3)c(=O)c3c(C)c(C)sc32)cc1OC | inactive
39 | CCOC(=O)CCCN1CC(O)=C(c2nc3ccccc3s2)C1=N | inactive
40 | Cc1cc(C)n2nc(C(=O)Nc3cccc(S(=O)(=O)N4CCOCC4)c3)nc2n1 | inactive
41 | CC(=O)Nc1ccc(NC(=O)C(NS(=O)(=O)c2ccc3c(c2)OCCO3)C(C)C)cc1 (centres undefined) | inactive
42 | O=C(CN1CCN(C2CCS(=O)(=O)C2)CC1)N1N=C(c2ccc(Cl)cc2)CC1c1ccco1 (centres undefined) | inactive
43 | COC(C(=O)Nc1ccc(C(C)=O)cc1)c1ccccc1 (centres undefined) | inactive
44 | O=C(Nc1ccccc1N1CCN(C(=O)c2ccccc2)CC1)c1ccc2c(c1)OCO2 | inactive

Row | SMILES | Potency
45 | Cc1nc2ccccc2nc1N/N=C/c1ccc(O)cc1O | 12 µM (active)
46 | Cc1ccc2cc(/C=N/Nc3ccc(C(=O)O)cc3)c(Cl)nc2c1 | 0.151 µM (active)
47 | COc1ccc(SCc2cc(=O)c3ccc(C)c(C)c3[nH]2)cc1 | inactive
48 | Nc1ccn(CC(=O)N2CCN(c3ccccn3)CC2)c(=O)n1 | inactive
49 | COC(=O)CNS(=O)(=O)c1ccc(Cc2ccc(S(=O)(=O)NCC(=O)OC)cc2)cc1 | 3.79 µM (active)
50 | COc1ccc2oc(=O)cc(-c3cc4ccccc4o3)c2c1 | inactive
51 | COc1ccc2nc(C)cc(Nc3cccc(C(=O)O)c3)c2c1 | inactive
52 | C/C(=N\NC(=O)c1ccc(NS(=O)(=O)c2cccs2)cc1)c1ccc2ccccc2c1 | 19 µM (active)
53 | COCCN(Cc1ccco1)C(=O)Cn1ncc2c([nH]c3ccccc32)c1=O | inactive
54 | CN1CCc2ccccc2C1Cc1ccccc1NC(=O)c1sc2ccccc2c1Cl (centres undefined) | inactive
55 | Cc1c(C(=O)Nc2cccc(-c3nnc4n3CCCCC4)c2)oc2ccccc12 | 19 µM (active)
56 | Cc1[nH]n(C)c(=O)c1C(=O)c1c(-c2c(Cl)cccc2Cl)noc1C | inactive
57 | O=C(c1ccco1)N1CCN(C(=O)c2ccc(COc3ccc(F)cc3)o2)CC1 | inactive
58 | O=C(NCc1ccco1)c1sc2cccc(F)c2c1Cl | inactive
59 | COc1ccc(Nc2ncc(F)c(N3CCOCC3)n2)cc1 | 2.39 µM (active)
60 | CCOc1ccc(C2CC(=O)c3c([nH]c(C(=O)OCc4ccccc4)c3C)C2)cc1 (centres undefined) | inactive
61 | CNC(=O)C(NC(=O)c1ccccc1)=C(C)C | inactive
62 | O=C(CCc1nc2sc3c(c2c(=O)[nH]1)CCCC3)NCC(=O)Nc1ccccc1Br | inactive
63 | COc1ccc(N2C(=O)c3cccc4cccc(c34)C2=O)nn1 | inactive
64 | COc1ccc(NC(=O)CCNC(=O)Cn2cnc3sc4c(c3c2=O)CCCC4)cc1OC | inactive
